# Results reported in PubChem BioAssay.
# Activity calls are given as the source filed them.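 Rule for the calls, unless noted: active = NADPH fluorescence slope more negative than the mean of all samples by about 3 SD, 99.7% confidence; inactive = the rest.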
# Experiments:
# [1] = inhibitors of TNFa-induced NFkB p65 translocation, primary screen, imaging, HUVEC, MLSMR starter and 10KST1 sets (AID 438;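 active = inhibition above 20% together with a positive visual image hit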;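 note: compound added about 3h40 before a 20 min TNFalpha stimulation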;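 for inhibition: signal is the nuclear over cytoplasmic p65 intensity ratio per well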); details: HUVEC TNFa-induced p65 nuclear translocation; cell count: measured here: nuclei count (cytotoxicity indicator), at 2.08 µM; inhibition: at 2 µM, stronger effect = higher value, 0% TNFa-plus-vehicle, 100% no-TNFa wells
# [2] = inhibitors of mutant huntingtin aggregation, primary screen, imaging, exon1htt(103Q)mCFP cells, high-content imaging (AID 483;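 active = visual image review flags a hit and inhibition of aggregation exceeds 20%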;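 note: compound exposure lasted 3 days before fixation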;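 for nuclei count: percent of the per-plate median nuclei count of sample wells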); details: exon1htt(103Q)mCFP cell line, aggregate imaging, at 2 µM; inhibition of aggregation: stronger effect = higher value; nuclei count: measured here: cell count, toxicity
# [3] = inhibitors of E-selectin induction by TNFa, primary screen, imaging, HUVEC, immunofluorescence, MLSMR starter and 10KST1 sets (AID 487;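 active = visually confirmed hit in the image check and inhibition above 20%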;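 for inhibition: signal is fraction of cell area covered by stained E-selectin grains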;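 for nuclei count: 100% = median nuclei count of all wells on the same plate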); details: HUVEC TNFalpha-induced E-selectin immunofluorescence imaging, at 2 µM; inhibition: stronger effect = higher value; nuclei count: measured here: cell number, toxicity
# [4] = molecular target: Voltage-gated potassium channel subunit beta-2 (Rattus norvegicus) (UniProt P62483); experiment: KvBeta enzyme negative modulators, primary screen, biochemical, NADPH fluorescence (AID 622;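 active = fluorescence slope higher than the sample average by over 3 SD, cut at about -0.22 in these data, passing the limit was not always enough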;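 note: slope of raw intensity against log time taken from 70 to 1610 s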); details: recombinant KvBeta, 4-cyanobenzaldehyde reduction, at 10 µM, stronger effect = higher value
# Sequence of Voltage-gated potassium channel subunit beta-2 (Rattus norvegicus) (P62483 whole entry, looked up): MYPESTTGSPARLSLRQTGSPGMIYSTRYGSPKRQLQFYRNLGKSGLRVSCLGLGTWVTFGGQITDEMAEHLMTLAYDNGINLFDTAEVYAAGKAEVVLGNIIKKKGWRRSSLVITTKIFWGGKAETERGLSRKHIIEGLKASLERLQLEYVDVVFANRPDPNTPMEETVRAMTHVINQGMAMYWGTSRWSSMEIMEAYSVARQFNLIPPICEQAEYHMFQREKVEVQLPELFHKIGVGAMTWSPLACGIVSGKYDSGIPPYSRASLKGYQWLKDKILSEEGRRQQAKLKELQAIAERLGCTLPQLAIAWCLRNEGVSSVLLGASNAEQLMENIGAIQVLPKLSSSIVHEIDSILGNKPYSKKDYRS
# [5] = molecular target: Voltage-gated potassium channel subunit beta-2 (Rattus norvegicus) (UniProt P62483); experiment: KvBeta positive modulators, primary screen, biochemical, NADPH fluorescence (AID 623); details: Recombinant KvBeta, NADPH fluorescence decrease slope, 10 min; at 10 µM; stronger effect = lower value;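 note: fluorescence intensity change per second fitted from 20 to 320 s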
# [6] = molecular target: Alpha-2C adrenergic receptor (Homo sapiens) (UniProt P18825); experiment: modulators of alpha2C/GIRK thallium flux, primary screen, cell-based, HEK293 alpha2C/GIRK1/2 (AID 624;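 active = fluorescence slope after compound addition differing from the mean of all screened samples at 99.7% confidence, in either direction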;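 note: slope of fluorescence ratio to pre-addition baseline per second over 15 to 24 s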); details: thallium flux BTC fluorescence, at 10 µM, actives lie on both sides
# Sequence of Alpha-2C adrenergic receptor (Homo sapiens) (P18825 whole entry, looked up): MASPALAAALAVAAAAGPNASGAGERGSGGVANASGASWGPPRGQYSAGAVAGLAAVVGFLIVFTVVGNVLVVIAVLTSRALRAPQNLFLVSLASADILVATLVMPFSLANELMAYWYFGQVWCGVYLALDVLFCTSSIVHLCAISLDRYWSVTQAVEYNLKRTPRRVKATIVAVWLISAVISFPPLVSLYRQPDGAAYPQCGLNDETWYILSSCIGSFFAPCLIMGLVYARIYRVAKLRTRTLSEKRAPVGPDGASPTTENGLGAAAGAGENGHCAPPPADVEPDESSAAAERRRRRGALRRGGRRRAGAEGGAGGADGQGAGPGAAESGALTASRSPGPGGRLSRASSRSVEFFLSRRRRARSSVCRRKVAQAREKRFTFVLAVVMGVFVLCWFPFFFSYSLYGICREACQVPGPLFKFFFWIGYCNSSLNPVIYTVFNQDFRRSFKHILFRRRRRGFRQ
# [7] = inhibitors of Sendai virus-induced IRF3 signaling, primary screen, TLR/RLR signaling modifier project, cell-based, Sendai virus stimulus, luciferase, 10K MLSCN set (AID 602276;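 active = inhibition at or above 50% at 10 µM; inactive = inhibition below 50%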;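 note: firefly luciferase from ISG56 promoter only with Renilla not read in this screen; 0% = Sendai virus plus DMSO and 100% = medium plus DMSO without virus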); details: HEK293 RL24 IRF3 luciferase reporter, at 10 µM, stronger effect = higher value
# [8] = inhibitors of poly I:C-induced TLR3 signaling, primary screen, cell-based, poly I:C stimulus, luciferase, 10K MLSCN set (AID 602277;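 active = inhibition of the reporter signal at or above 50%; inactive = inhibition below 50%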); details: HEK293-TLR3 RL24 IRF3 luciferase reporter, at 10 µM, stronger effect = higher value
compound,measurement,setting,value
Cc1cccc(NC(=O)c2ccc3ccccc3n2)n1,cell count,[1],408
same,inhibition,[1],-4.5% (inactive)
same,inhibition of aggregation,[2],0.8% (inactive)
same,nuclei count,[2],86.6%
same,inhibition,[3],-50.9% (inactive)
same,nuclei count,[3],95.8%
same,fluorescence slope,[4],-0.303 (inactive)
same,NADPH fluorescence slope,[5],-1.5e-05 (inactive)
same,slope,[6],0.0061 (inactive)
same,inhibition,[7],-11.1% (inactive)
same,inhibition,[8],-91.5% (inactive)
Cc1cc(C)c(NC(=O)Cn2cc3c(n2)CCCC3)c(C)c1,cell count,[1],738
same,inhibition,[1],-7.9% (inactive)
same,inhibition of aggregation,[2],-4.1% (inactive)
same,nuclei count,[2],76.3%
same,inhibition,[3],-1.2% (inactive)
same,nuclei count,[3],110%
same,fluorescence slope,[4],-0.515 (inactive)
same,NADPH fluorescence slope,[5],-2e-05 (inactive)
same,slope,[6],0.00662 (inactive)
same,inhibition,[7],26.1% (inactive)
same,inhibition,[8],11.6% (inactive)
Cc1cc(Oc2ccc(Cl)cc2)nc(-c2ccccc2O)n1,cell count,[1],612
same,inhibition,[1],11.3% (inactive)
same,inhibition of aggregation,[2],4.5% (inactive)
same,nuclei count,[2],73.2%
same,inhibition,[3],-13.1% (inactive)
same,nuclei count,[3],101%
same,fluorescence slope,[4],-0.517 (inactive)
same,NADPH fluorescence slope,[5],3.7e-05 (inactive)
same,slope,[6],0.00665 (inactive)
same,inhibition,[7],3.04% (inactive)
same,inhibition,[8],-8.94% (inactive)
Cc1cccc(N2CCN(C(=O)C3CCCN(S(=O)(=O)c4cnc[nH]4)C3)CC2C)c1 (configuration not stated),cell count,[1],387
same,inhibition,[1],1.7% (inactive)
same,inhibition of aggregation,[2],-14% (inactive)
same,nuclei count,[2],107%
same,inhibition,[3],-11.9% (inactive)
same,nuclei count,[3],122%
same,fluorescence slope,[4],-0.438 (inactive)
same,NADPH fluorescence slope,[5],1.5e-05 (inactive)
same,slope,[6],0.00647 (inactive)
same,inhibition,[7],6.53% (inactive)
same,inhibition,[8],17.4% (inactive)
COC(=O)C(C)Sc1nnc2n(-c3cccc(C)c3)c(=O)c3c4c(sc3n12)CCCC4 (configuration not stated),cell count,[1],660
same,inhibition,[1],9.4% (inactive)
same,inhibition of aggregation,[2],7.6% (inactive)
same,nuclei count,[2],101%
same,inhibition,[3],-1.2% (inactive)
same,nuclei count,[3],120%
same,fluorescence slope,[4],-0.58 (inactive)
same,NADPH fluorescence slope,[5],-3.5e-06 (inactive)
same,slope,[6],0.00585 (inactive)
same,inhibition,[7],-16% (inactive)
same,inhibition,[8],-7.85% (inactive)
Cc1cc(=O)n(CCO)c(O)c1C#N,cell count,[1],735
same,inhibition,[1],0.3% (inactive)
same,inhibition of aggregation,[2],-6.8% (inactive)
same,nuclei count,[2],94%
same,inhibition,[3],-22.2% (inactive)
same,nuclei count,[3],110%
same,fluorescence slope,[4],-0.351 (inactive)
same,NADPH fluorescence slope,[5],8.2e-06 (inactive)
same,slope,[6],0.00309 (inactive)
same,inhibition,[7],18.6% (inactive)
same,inhibition,[8],15% (inactive)
CCOC(=O)c1cc2sc(C)cc2n1CC(=O)NCc1ccc(F)cc1,cell count,[1],560
same,inhibition,[1],-19.6% (inactive)
same,inhibition of aggregation,[2],-31% (inactive)
same,nuclei count,[2],98.7%
same,inhibition,[3],-35.8% (inactive)
same,nuclei count,[3],124%
same,fluorescence slope,[4],-0.382 (inactive)
same,NADPH fluorescence slope,[5],-4.5e-05 (inactive)
same,slope,[6],0.00466 (inactive)
same,inhibition,[7],6.92% (inactive)
same,inhibition,[8],16.7% (inactive)
